Results published in PubChem BioAssay (NCATS).
Records with an inconclusive call do not appear. Calls of active or inactive are those of the source. Unless noted, the call rests on the fitted dose curve; in most records, active means well fitted curve in the direction sought with a large enough effect; inconclusive means small, poorly fitted or top-dose-only effect, or another doubt; inactive means no such curve, though single readings can be large; an effect the other way counts as inactive or inconclusive.

Experiments:
[1] = biological target: Lysosomal acid glucosylceramidase (Homo sapiens) (UniProt P04062); experiment: Glucocerebrosidase-p2 (AID 348; in the data active means potency below about 10 µM; further: potency means the concentration at half of the fitted maximal effect); conditions: purified GBA, blue fluorogenic substrate, 40 min
Chain of Lysosomal acid glucosylceramidase (Homo sapiens) (P04062 whole entry, looked up): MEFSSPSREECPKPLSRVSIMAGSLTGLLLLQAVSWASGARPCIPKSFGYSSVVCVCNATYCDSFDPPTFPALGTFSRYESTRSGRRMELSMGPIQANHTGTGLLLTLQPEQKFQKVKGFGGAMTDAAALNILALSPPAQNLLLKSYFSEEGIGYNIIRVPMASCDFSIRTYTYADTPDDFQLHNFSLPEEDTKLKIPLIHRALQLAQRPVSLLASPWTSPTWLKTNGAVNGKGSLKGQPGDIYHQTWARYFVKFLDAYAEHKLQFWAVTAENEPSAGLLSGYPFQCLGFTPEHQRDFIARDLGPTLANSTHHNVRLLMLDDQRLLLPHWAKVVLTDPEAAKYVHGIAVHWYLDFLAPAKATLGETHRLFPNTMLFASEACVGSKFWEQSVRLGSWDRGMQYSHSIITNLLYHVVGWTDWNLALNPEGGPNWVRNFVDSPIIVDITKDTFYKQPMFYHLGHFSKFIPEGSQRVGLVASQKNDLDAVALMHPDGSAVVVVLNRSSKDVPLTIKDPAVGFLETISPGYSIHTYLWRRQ
In short: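 Normal human glucocerebrosidase (0.2 nM) with blue fluorogenic substrate (80 uM final) in citrate/phosphate pH 5.9 with 10mM sodium taurocholate, 0.01% tween-20; 40 min RT, NaOH/glycine stop; fluorescence Ex 365/Em 440; AC50 from a titration from 0.6 nM upwards.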

[2] = biological target: Cytochrome P450 1A2 (Homo sapiens) (UniProt P05177); experiment: p450-cyp1a2 (AID 410; calls by dose curve; further: potency means the concentration at half of the fitted maximal effect;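 on activity change, negative = inhibition: -100% = full effect of reference inhibitor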); conditions: recombinant CYP1A2, luciferin-ME demethylation, luminescence; series mostly up to 57 µM
Chain of Cytochrome P450 1A2 (Homo sapiens) (P05177 whole entry, looked up): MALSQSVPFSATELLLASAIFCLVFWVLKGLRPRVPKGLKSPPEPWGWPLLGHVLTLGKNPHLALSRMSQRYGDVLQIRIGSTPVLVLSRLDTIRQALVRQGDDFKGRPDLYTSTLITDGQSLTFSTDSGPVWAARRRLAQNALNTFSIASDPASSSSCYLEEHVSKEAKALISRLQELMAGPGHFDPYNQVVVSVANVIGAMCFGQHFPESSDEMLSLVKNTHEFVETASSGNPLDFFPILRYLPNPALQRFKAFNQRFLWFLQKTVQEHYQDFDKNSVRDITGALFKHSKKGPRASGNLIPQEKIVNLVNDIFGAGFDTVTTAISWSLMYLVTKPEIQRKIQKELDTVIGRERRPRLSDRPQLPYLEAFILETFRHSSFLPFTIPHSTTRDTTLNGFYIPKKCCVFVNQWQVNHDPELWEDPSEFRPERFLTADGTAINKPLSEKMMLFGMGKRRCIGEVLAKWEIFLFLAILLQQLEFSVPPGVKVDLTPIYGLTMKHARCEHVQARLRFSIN
In short: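 Luminescent demethylation readout: Luciferin-ME (100uM, equal to Km) turned over by 20nM CYP1A2 for 60 min at room temperature after NADPH regeneration addition, following 10 min compound preincubation. Normalization used 57 uM furafylline as full inhibition.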

[3] = NFAT Signaling Pathway (AID 444; active means well fitted curve in either direction with a large enough effect, not every such curve was filed as active;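 further: carbachol stimulus at about its EC50 of 1 µM final; on the % scale 0 is the no-effect control and ±100 the full control effect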); conditions: Jurkat NFAT-bla M1, carbachol, beta-lactamase ratio, 5 h; at 7.69 µM (top of the series) unless noted
In short: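 Jurkat cells carrying an NFAT-driven β-lactamase reporter and co-transfected muscarinic M1 receptor were treated with compound plus carbachol (1 uM final, an EC50 level) for 5 h at 37 °C. CCF4 loading followed for 1 h at RT; 460/530 nm ratio gave %activity.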

[4] = Stat Signaling Pathway (AID 446; active means well fitted curve in either direction with a large enough effect, not every such curve was filed as active;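 further: ME-180 cervical cancer cells given 40 pM IL-6 alongside compound; SIE-controlled beta-lactamase reporter measured as 460/530 nm FRET emission ratio; on the % scale 0 is the no-effect control and ±100 the full control effect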); conditions: ME-180 SIE beta-lactamase reporter, IL-6 stimulated, 5 h; at 7.69 µM (top of the series) unless noted
In short: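 Normalization used AC90 stimulation (300 pM IL-6) and AC90 inhibition (125 nM pan-JAK inhibitor at 40 pM IL-6). The underlying signal is SIE-driven beta-lactamase in ME-180 cells after 5 h IL-6 exposure with compound.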

[5] = biological target: Glucocorticoid receptor (Homo sapiens) (UniProt P04150); experiment: GR-GFP Redistribution (AID 450;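 active means compounds whose dose series gives a full or clear partial fitted curve of increased nuclear translocation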; further: potency means the concentration at half of the fitted maximal effect); conditions: U2OS GR-GFP nuclear translocation, laser cytometry, 2 h
Chain of Glucocorticoid receptor (Homo sapiens) (P04150 whole entry, looked up, the tested form may be a part): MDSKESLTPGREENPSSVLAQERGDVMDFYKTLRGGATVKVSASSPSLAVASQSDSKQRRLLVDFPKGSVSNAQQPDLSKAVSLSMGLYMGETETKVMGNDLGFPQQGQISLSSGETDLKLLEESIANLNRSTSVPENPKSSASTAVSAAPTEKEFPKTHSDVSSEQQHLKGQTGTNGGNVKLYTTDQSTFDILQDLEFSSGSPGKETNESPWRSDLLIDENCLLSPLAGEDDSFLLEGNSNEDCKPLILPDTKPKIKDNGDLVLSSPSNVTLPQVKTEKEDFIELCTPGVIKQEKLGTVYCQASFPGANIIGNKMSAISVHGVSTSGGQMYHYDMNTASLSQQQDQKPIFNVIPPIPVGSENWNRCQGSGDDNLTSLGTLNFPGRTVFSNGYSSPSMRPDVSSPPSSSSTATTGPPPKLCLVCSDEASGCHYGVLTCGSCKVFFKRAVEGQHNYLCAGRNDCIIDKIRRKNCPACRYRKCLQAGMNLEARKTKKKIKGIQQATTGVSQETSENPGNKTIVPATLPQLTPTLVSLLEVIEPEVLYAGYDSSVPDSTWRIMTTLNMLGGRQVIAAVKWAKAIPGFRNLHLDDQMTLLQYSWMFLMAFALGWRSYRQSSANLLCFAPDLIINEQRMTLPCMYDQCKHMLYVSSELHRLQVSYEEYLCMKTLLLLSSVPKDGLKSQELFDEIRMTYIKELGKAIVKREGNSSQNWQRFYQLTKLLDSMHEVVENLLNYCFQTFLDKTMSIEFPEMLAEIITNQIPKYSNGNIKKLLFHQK

[6] = biological target: Glucocorticoid receptor (Homo sapiens) (UniProt P04150); experiment: GR-EFC Redistribution (AID 451; calls by dose curve; further: potency means the concentration at half of the fitted maximal effect); conditions: CHO-K1 GR-EFC translocation, beta-gal luminescence, 2 h
In short: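 CHO-K1 cells stably expressing nuclear-localized β-gal enzyme acceptor and GR fused C-terminally to the enzyme donor fragment; ligand-driven nuclear translocation restores β-gal by complementation. Compounds titrated up to 46 uM final, 2 h at 37 °C; luminescence read.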

[7] = biological target: Mitogen-activated protein kinase 10 (Mus musculus) (UniProt Q61831); experiment: JNK3 AlphaScreen Assay (AID 530; active means well fitted curve in either direction with a large enough effect, not every such curve was filed as active;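 further: kinase came from lysate of stimulated human HepG2 cells; signal reports phosphorylation of biotinylated GST-cJun 1-79 at Ser73 with 10 µM ATP; on the % scale 0 is the no-effect control and ±100 the full control effect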); conditions: JNK3 lysate, c-Jun phosphorylation; series mostly up to 57.1 µM
In short: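 Phosphorylation of biotinylated GST-cJun(1-79) at Ser73 is measured by AlphaScreen proximity luminescence. Enzyme is JNK3 in HepG2 lysates activated with interleukin-1beta and tumor necrosis factor alpha; ATP is 10 uM final.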

[8] = biological target: 3',5'-cyclic-AMP phosphodiesterase 4B (Homo sapiens) (UniProt Q07343); experiment: qHTS Assay for Inhibitors of PDE-IV (AID 607; active means well fitted activation curve with a large enough effect in the main read-out, with a control signal flat, not every such curve was filed as active; further: % of control where 0% means no effect); conditions: HEK293 ACTOne CNG channel cells, membrane potential fluorescence; series mostly up to 22.9 µM
Chain of 3',5'-cyclic-AMP phosphodiesterase 4B (Homo sapiens) (Q07343 whole entry, looked up): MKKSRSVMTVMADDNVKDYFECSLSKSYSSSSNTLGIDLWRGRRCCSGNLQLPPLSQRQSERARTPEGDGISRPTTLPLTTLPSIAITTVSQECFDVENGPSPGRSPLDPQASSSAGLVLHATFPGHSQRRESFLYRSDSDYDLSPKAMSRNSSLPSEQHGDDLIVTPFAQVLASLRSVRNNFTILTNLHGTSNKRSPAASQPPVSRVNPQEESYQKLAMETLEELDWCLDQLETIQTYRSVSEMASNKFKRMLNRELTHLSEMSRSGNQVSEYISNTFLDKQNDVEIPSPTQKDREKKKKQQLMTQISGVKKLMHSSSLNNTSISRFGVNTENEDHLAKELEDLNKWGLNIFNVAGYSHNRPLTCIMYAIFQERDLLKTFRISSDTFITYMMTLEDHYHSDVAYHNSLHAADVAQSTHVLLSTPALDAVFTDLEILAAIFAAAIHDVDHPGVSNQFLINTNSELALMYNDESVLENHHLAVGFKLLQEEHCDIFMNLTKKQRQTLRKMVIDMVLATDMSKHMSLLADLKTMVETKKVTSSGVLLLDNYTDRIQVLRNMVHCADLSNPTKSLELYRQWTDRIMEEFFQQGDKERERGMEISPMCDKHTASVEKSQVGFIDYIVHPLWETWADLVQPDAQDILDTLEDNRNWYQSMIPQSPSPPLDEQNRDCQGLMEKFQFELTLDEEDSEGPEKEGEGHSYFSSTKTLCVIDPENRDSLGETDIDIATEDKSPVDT
In short: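 HEK293 ACTOne cells with CNG channel (1000/well), endogenous PDE4; membrane potential dye, compounds up to 22.9 uM final. Fluorescence Ex 535/Em 590; RO 20-1724 (100 uM final) as reference.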

[9] = qHTS Assay for Lipid Storage Modulators (AID 1519; calls by dose curve); conditions: Drosophila S3 cells, BODIPY lipid droplet/cell ratio, laser cytometry, cells loaded with oleic acid; for activity change, negative = inhibition: at 57.5 µM (top of the series)
In short: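 Cells seeded at 5,000 per well were treated with compounds over a concentration series and loaded with oleic acid (400 uM, as added). Lipid droplet fluorescence (488 nm excitation, 500-530 nm channel) was read by laser-scanning cytometry and normalized to 20 uM Triacsin C.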

[10] = biological target: Dual specificity protein kinase CLK4 (Homo sapiens) (UniProt Q9HAZ1); experiment: qHTS Assay for Inhibitors of CDC-like Kinase 4 (Kinase-Glo Assay) (AID 1770); conditions: recombinant Clk4, Kinase-Glo ATP depletion luminescence; series mostly up to 66.7 µM; further: nearly all actives have a fitted effect of over 65% in size; further: potency means the concentration at half of the fitted maximal effect
Chain of Dual specificity protein kinase CLK4 (Homo sapiens) (Q9HAZ1 whole entry, looked up): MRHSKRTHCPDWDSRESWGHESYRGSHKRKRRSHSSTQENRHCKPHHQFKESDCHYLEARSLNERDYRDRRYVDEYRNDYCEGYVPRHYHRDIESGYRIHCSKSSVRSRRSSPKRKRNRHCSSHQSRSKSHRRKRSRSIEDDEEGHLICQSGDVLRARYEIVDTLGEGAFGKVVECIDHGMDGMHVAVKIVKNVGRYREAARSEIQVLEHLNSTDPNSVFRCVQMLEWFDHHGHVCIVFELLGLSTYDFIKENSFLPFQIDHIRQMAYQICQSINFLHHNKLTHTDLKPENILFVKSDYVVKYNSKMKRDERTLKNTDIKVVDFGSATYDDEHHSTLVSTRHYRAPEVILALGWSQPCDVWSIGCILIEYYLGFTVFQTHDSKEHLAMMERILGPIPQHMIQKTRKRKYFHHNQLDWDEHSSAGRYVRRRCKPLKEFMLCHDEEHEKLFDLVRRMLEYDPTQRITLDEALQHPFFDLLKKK
In short: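 Readout: Kinase-Glo luminescence from ATP left after a 4.5 h room-temperature reaction of 25 nM Clk4 with 100 uM RS peptide and 1 uM ATP (final). Buffer: 25 mM Tris pH 7.5, 10 mM MgCl2.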

[11] = biological target: Dual specificity protein kinase CLK4 (Homo sapiens) (UniProt Q9HAZ1); experiment: qHTS Assay for Inhibitors of CDC-like Kinase 4 (ADP-FP Assay) (AID 1795); conditions: Transcreener ADP fluorescence polarization; series mostly up to 50 µM; further: nearly all actives have a fitted effect of over 60% in size; further: potency means the concentration at half of the fitted maximal effect
In short: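 FP readout: Orange Transcreener ADP2 tracer (4 nM) plus ADP antibody, read after 30 min at room temperature. Kinase step: 6.25 nM Clk4, 100 uM RS peptide, 1 uM ATP, pH 7.5, 1 h.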

[12] = biological target: Ubiquitin carboxyl-terminal hydrolase 1 (Homo sapiens) (UniProt O94782); experiment: Inhibitors of USP1/UAF1: Pilot qHTS (AID 504865); conditions: purified USP1/UAF1, Ub-rhodamine cleavage fluorescence; series mostly up to 54.9 µM;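 further: rhodamine fluorescence freed from ubiquitin-rhodamine substrate followed over time; top concentration of the series differs between compounds; on the % scale 0 is the no-effect control and ±100 the full control effect; nearly all actives have a fitted effect of over 35% in size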
Chain of Ubiquitin carboxyl-terminal hydrolase 1 (Homo sapiens) (O94782 whole entry, looked up): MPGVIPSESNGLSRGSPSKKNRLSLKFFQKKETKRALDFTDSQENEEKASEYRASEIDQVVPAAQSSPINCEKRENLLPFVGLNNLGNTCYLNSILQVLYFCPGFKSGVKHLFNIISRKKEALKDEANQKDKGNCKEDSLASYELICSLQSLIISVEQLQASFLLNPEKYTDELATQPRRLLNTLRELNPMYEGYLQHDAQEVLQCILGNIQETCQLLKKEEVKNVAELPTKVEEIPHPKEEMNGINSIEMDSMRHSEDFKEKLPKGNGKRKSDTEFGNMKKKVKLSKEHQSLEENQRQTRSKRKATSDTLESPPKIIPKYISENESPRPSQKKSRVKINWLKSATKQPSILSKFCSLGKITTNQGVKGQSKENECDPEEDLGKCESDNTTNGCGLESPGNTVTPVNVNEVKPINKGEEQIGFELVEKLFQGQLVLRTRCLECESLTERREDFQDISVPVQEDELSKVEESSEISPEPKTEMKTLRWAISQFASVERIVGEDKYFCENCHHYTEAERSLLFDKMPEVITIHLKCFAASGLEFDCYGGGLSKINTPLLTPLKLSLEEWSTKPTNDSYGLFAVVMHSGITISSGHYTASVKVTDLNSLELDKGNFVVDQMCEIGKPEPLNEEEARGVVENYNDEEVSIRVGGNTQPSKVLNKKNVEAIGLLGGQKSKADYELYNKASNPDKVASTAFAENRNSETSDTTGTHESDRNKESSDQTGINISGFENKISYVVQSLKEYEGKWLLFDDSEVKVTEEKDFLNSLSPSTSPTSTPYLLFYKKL
In short: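 1nM USP1/UAF1 + cpd, 15 min RT; start w/ Ub-Rho 150nM final; kinetic FL 480/540 nm, 6 reads q60 s. Buffer 50mM HEPES pH 7.8, 0.5mM EDTA, 1mM TCEP, 0.01% Tween-20, 0.1 mg/ml BSA.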

[13] = AP1 Signaling Pathway (AID 357; active means well fitted curve in either direction with a large enough effect, not every such curve was filed as active;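 further: ME-180 reporter cells stimulated with EGF at its EC50 level; on the % scale 0 is the no-effect control and ±100 the full control effect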); conditions: ME-180 AP-1-bla reporter, EGF-induced, beta-lactamase ratio, 5 h; at 7.69 µM (top of the series) unless noted
In short: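 A ratiometric CCF4 readout (405 nm excitation; 460 and 530 nm emission) quantified AP-1-driven beta-lactamase in ME-180 cells after 5 h with compound and EC50 EGF; AC50 values were derived for activators and inhibitors.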

[14] = biological target: Dual specificity protein kinase CLK4 (Homo sapiens) (UniProt Q9HAZ1); experiment: qHTS Assay for Inhibitors of CDC-like Kinase 4 (ADP-Glo Assay) (AID 1771); conditions: recombinant CLK4, ADP-Glo luminescence; series mostly up to 80 µM; further: nearly all actives have a fitted effect of over 70% in size; further: potency means the concentration at half of the fitted maximal effect
In short: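 ADP production was read by ADP-Glo luminescence after residual ATP depletion, following 1 h room-temperature reaction of 25 nM Clk4, 1 uM ATP and 100 uM RS peptide with MgCl2, EGTA, DTT and Triton X-100.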

[15] = biological target: Cytochrome P450 3A4 (Homo sapiens) (UniProt P08684); experiment: qHTS Assay for Activators of Cytochrome P450 3A4 (AID 885); conditions: recombinant CYP3A4, Luciferin-PPXE luminescence, 60 min; series mostly up to 57.1 µM; further: nearly all actives have a fitted effect of over 65% in size
Chain of Cytochrome P450 3A4 (Homo sapiens) (P08684 whole entry, looked up): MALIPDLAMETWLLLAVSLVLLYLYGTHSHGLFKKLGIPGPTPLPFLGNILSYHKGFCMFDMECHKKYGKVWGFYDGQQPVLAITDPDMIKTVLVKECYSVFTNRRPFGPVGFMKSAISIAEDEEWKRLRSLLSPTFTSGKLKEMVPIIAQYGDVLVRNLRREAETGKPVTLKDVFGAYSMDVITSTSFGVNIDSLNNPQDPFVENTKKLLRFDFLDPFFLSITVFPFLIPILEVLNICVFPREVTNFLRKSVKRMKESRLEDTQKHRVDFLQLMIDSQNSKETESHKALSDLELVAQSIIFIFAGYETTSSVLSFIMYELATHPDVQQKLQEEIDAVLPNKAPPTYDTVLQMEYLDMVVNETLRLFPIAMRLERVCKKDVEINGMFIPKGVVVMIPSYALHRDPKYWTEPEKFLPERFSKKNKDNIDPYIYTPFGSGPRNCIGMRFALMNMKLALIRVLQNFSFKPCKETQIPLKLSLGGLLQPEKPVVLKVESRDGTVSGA
In short: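 Human CYP3A4 dealkylates Luciferin-PPXE to luciferin, which luciferase detection converts to light. Substrate was at its KM (25uM), buffer 200mM KPO4, reaction 60 min at RT.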

[16] = biological target: Cytochrome P450 3A4 (Homo sapiens) (UniProt P08684); experiment: qHTS Assay for Inhibitors and Substrates of Cytochrome P450 3A4 (AID 884); conditions: recombinant CYP3A4, Luciferin-PPXE luminescence; series mostly up to 57.1 µM; further: potency means the concentration at half of the fitted maximal effect; nearly all actives have a fitted effect of over 50% in size
In short: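 Luminescent readout of luciferin produced by CYP3A4 (20 nM) dealkylation of Luciferin-PPXE, 25 uM (its KM). NADPH-driven reaction ran 60 min at RT after 10 min compound preincubation; data scaled to 57 uM ketoconazole as 100% inhibition.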

[17] = qHTS Assay for Identification of Small Molecule Agonists for Hypoxia Response Element Signaling Pathway (AID 914; active means well fitted activation curve with a large enough effect in the signal ratio, with a control signal flat, not every such curve was filed as active; the % refers to the signal ratio; further: potency means the concentration at half of the fitted maximal effect); conditions: ME-180 (cervical carcinoma) HRE-bla reporter, beta-lactamase ratio, CoCl2, 17 h; activation: stronger effect = higher value
In short: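 HRE-bla ME-180 cells, overnight plating in Opti-MEM with 0.5% dialyzed FBS; cpd titration + EC50 CoCl2, 17 h, 37 degrees Celsius; CCF4 2.5 h RT; 460/530 nm ratio; AC50.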

[18] = measured here: cell count channel max response
[19] = measured here: lipid channel max response

SMILES | Potency [1] | Potency [2] | activity change, negative = inhibition [3] | activity, negative = inhibition [4] | Potency [5] | Potency [6] | Potency [7] | Potency [8] | activity change, negative = inhibition [9] | max response [9, 18] [%] | max response [9, 19] [%] | Potency [10] | Potency [11] | Potency [12] | activity change, negative = inhibition [13] | Potency [14] | Potency [15] | Potency [16] | Potency [17]
CN1CCN(c2ncc3ncc(=O)n(-c4ccccc4)c3n2)CC1 | > 11.4 µM (inactive) | 2.51 µM (active) | -18.4% (inactive) | -9.93% (inactive) | > 9.22 µM (inactive) | > 46 µM (inactive) | inactive | inactive | 4.96% (inactive) | 21.7 | 23.9 | inactive | inactive | inactive | – | – | – | – | –
CS(=O)(=O)Nc1cccc(-c2nc(NC3CC3)c3ccccc3n2)c1 | – | – | 0.73% (inactive) | 4.92% (inactive) | > 46 µM (inactive) | > 46 µM (inactive) | inactive | inactive | 3.51% (inactive) | 19.9 | 22.8 | – | 12600 nM (active) | inactive | -17.2% (inactive) | 10 µM (active) | – | – | –
CN1CCN(c2ncncc2-c2ccc(N(C)C)cc2)CC1 | – | 12.6 µM (active) | 6.42% (inactive) | 3.73% (inactive) | > 46 µM (inactive) | > 46 µM (inactive) | inactive | inactive | 2.46% (inactive) | 19.8 | 21.2 | inactive | inactive | inactive | -1.37% (inactive) | – | inactive | – | –
COc1ccc(-c2nc3cnc(OC)nc3n(-c3ccc(OC)cc3)c2=O)cc1 | > 11.4 µM (inactive) | 0.316 µM (active) | 5.9% (inactive) | -4.51% (inactive) | > 9.22 µM (inactive) | > 46 µM (inactive) | inactive | inactive | -15.7% (inactive) | 29.3 | 4.55 | – | inactive | inactive | -4.28% (inactive) | inactive | inactive | – | –
COc1ccc(-c2nc3cnc(N4CCN(C)CC4)nc3n(C)c2=O)cc1 | > 11.4 µM (inactive) | 25.1 µM (active) | 27.7% (inactive) | 26.5% (inactive) | > 9.22 µM (inactive) | > 46 µM (inactive) | inactive | inactive | 1.83% (inactive) | 6.37 | 3.68 | inactive | – | inactive | 14.5% (inactive) | inactive | – | – | –
Cc1noc(C)c1-c1nc(NC2CCNCC2)c2ccccc2n1 | – | 5.01 µM (active) | 26.2% (inactive) | 6.06% (inactive) | > 46 µM (inactive) | > 46 µM (inactive) | inactive | inactive | 4.9% (inactive) | 11.4 | 12.7 | 25.1 µM (active) | – | inactive | 34.4% (inactive) | 28.2 µM (active) | – | – | –
COc1cccc(-c2ccc3ncnc(NCCc4c[nH]c5ccc(OC)cc45)c3c2)c1 | > 11.4 µM (inactive) | 3.98 µM (active) | -6.66% (inactive) | – | > 46 µM (inactive) | > 46 µM (inactive) | – | inactive | -3.93% (inactive) | -24.6 | -27.9 | 5.01 µM (active) | 631 nM (active) | inactive | – | – | inactive | 1.26 µM (active) | –
O=c1c(-c2ccc(F)cc2)nc2cnc(N3CCNCC3)nc2n1Cc1cccs1 | > 11.4 µM (inactive) | 10 µM (active) | 200% [activator] (active) | – | > 9.22 µM (inactive) | > 46 µM (inactive) | – | inactive | 1.91% (inactive) | 8.56 | 9.26 | inactive | – | inactive | – | inactive | inactive | – | 2.51 µM (active)
Cc1noc(C)c1-c1cncnc1N1CCN(C)CC1 | > 11.4 µM (inactive) | inactive | -0.298% (inactive) | 24.7% (inactive) | > 46 µM (inactive) | > 46 µM (inactive) | inactive | inactive | -1.64% (inactive) | 15.1 | 9.71 | – | inactive | inactive | 1.14% (inactive) | inactive | inactive | – | –
Clc1ccccc1-c1cncnc1NCCN1CCOCC1 | > 11.4 µM (inactive) | – | – | 7.26% (inactive) | > 46 µM (inactive) | > 46 µM (inactive) | inactive | inactive | 1.35% (inactive) | 18.6 | 20.3 | inactive | inactive | inactive | – | – | – | – | 3.16 µM (active)
COCCNc1ncnc2ccc(-c3ccccc3C(F)(F)F)cc12 | – | 1.58 µM (active) | 18.9% (inactive) | -11.6% (inactive) | – | > 46 µM (inactive) | inactive | – | -1.49% (inactive) | -4.06 | -5.73 | 25.1 µM (active) | – | inactive | 15.6% (inactive) | 31.6 µM (active) | inactive | – | –
COc1ccc(CNc2ncnc3ccc(-c4ccoc4)cc23)c(OC)c1 | – | – | 4.83% (inactive) | -19.6% (inactive) | > 46 µM (inactive) | > 46 µM (inactive) | inactive | – | -9.76% (inactive) | 19.6 | 6.18 | 0.708 µM (active) | 282 nM (active) | inactive | – | 1 µM (active) | inactive | 3.16 µM (active) | –
